# Measurements as given in PubChem BioAssay.
# The source made the active and inactive calls. Cut-off read from the data, not from the text of the source: active = inhibition above about 30%; inactive = the rest.
# Tested on: transactivating tegument protein VP16 (Human herpesvirus 1), Gal4-VP16 luciferase reporter
# Assay: repression of VP16-driven luciferase reporter – cell-based, luminescence, high throughput, counter-screen for SRC3 inhibitor project (AID 588794)
# Conditions: mammalian cells, at 3.6 µM, hits give high values
row,SMILES,inhibition
1,COn1c(C)c(C(C)=O)c2c3nonc3ccc21,33.5% (active)
2,Cc1ccc(S(=O)(=O)Nc2ccc3c(c2)OCCO3)cc1C,-2.28% (inactive)
3,CC(=O)Nc1ccc(NC(=O)c2ccc(N(Cc3ccccc3C)S(C)(=O)=O)cc2)cc1,-7.31% (inactive)
4,CCOC(=O)N1CCC(NC(=O)C2CCCN(Cc3nc(-c4ccc(CC)cc4)oc3C)C2)CC1 (stereo not given),33.9% (active)
5,O=C(Nc1ccccc1Cc1ccccc1)c1ccccc1NS(=O)(=O)c1ccc(Cl)s1,24.9% (inactive)
6,CCOc1c(Br)cc(CNC2CCCCCCC2)cc1OC,-0.26% (inactive)
7,CCc1ccc([C@@H]2CC(=O)[C@@H]3CN(S(=O)(=O)c4ccccc4C)[C@H](c4ccc(Cl)cc4)C[C@@H]3N2S(=O)(=O)c2ccc(C)cc2)cc1,4.71% (inactive)
8,Clc1ccc2nnnc(-c3ccccc3)c2c1,68% (active)
9,CCCNc1nc(OC(C(F)(F)F)C(F)(F)F)nc(OC(C(F)(F)F)C(F)(F)F)n1,-8.01% (inactive)
10,CC(=O)N1CCc2cc(S(=O)(=O)NCCC(=O)NCCc3ccc(Cl)cc3)ccc21,1.52% (inactive)
11,[O-]C(=C(C(=S)Nc1cccc2ccccc12)[n+]1ccccc1)c1ccc2c(c1)OCCO2,-0.81% (inactive)
12,Nc1ccccc1-c1ccc([N+](=O)[O-])cc1,33.1% (active)
13,CCN1CCN(c2cc(C)c3cc(NC(=S)N4CCCC(C)C4)ccc3n2)CC1 (stereo not given),31.4% (active)
14,CC(=O)c1ccc(Sc2nnnn2-c2ccccc2)c([N+](=O)[O-])c1,-10.4% (inactive)
15,CCOC(=O)C(=O)NNc1ccc(C)cc1,4.76% (inactive)
16,COc1ccc(CCNc2ncnc3sccc23)cc1OC,42.6% (active)
17,O=C(Nc1ccc(S(=O)(=O)Nc2ccc(F)cc2)cc1)c1ccc(CN2CCOCC2)cc1,38.6% (active)
18,Cn1nc(C(F)(F)F)c(-c2ccccc2)c1NC(=O)c1cccnc1,11.4% (inactive)
19,O=C(NC(=S)Nc1cccc2cnccc12)c1ccccc1,44.1% (active)
20,Cc1c(Cl)cccc1NC(=O)CCC(=O)N/N=C/c1ccc[nH]1,14.5% (inactive)

row,SMILES,inhibition
1,COc1ccc(-c2ncncc2-c2ccc(Cl)cc2)c(O)c1,22.8% (inactive)
2,O=C1CC(=O)OC(c2ccc([N+](=O)[O-])cc2)O1,40.5% (active)
3,Cn1nnnc1Sc1ncnc2scc(-c3ccccc3)c12,2.99% (inactive)
4,O=[N+]([O-])c1ccccc1NC1CCN(Cc2ccccc2)CC1,0.87% (inactive)
5,O=C(CC12CC3CC(CC(C3)C1)C2)Nc1nncs1,19.6% (inactive)
6,CSc1cccc(N/C(=N/S(=O)(=O)c2ccccc2)NN)c1,0.02% (inactive)
7,Cc1ccsc1C(=O)C1CCCN(Cc2cccn2-c2ccc(Cl)cn2)C1 (stereo not given),23.2% (inactive)
8,FC(F)(F)c1cccc(NC(=S)N(CCCN2CCCC2)Cc2cccn2Cc2ccc(Cl)cc2)c1,0.12% (inactive)
9,CC1Cc2cc(-c3csc(NC(=O)Cc4ccccc4)n3)ccc2N1S(C)(=O)=O (stereo not given),24.3% (inactive)
10,COc1ccc(CCNC(=O)C(C)n2nc(C)c3c(C)n(-c4ccc(C)cc4)nc3c2=O)c(OC)c1 (stereo not given),30.4% (active)
11,O=c1[nH]c(=O)n(C2CC(O)C(CO)O2)cc1I (stereo not given),11.8% (inactive)
12,COc1cccc(/C=N/NC(=O)CNC(=O)C(c2ccccc2)c2ccccc2)c1O,20.7% (inactive)
13,CC(=O)c1c(C)[nH]c(C(=O)Nc2ccc(Cl)c(S(=O)(=O)N3CCOCC3)c2)c1C,-16.6% (inactive)
14,CCOc1cc(C(=O)N2CCC(CC3CC(c4ccc(Cl)cc4)=NO3)(C(=O)NCC3CCCCC3)CC2)cc(OCC)c1OCC (stereo not given),7.56% (inactive)
15,CC#CC[N+](C)(C)CCCCCCCCCC,16.9% (inactive)
16,CCC(C)(C(=O)NC1CCCC1)N(C(=O)CNC(C)=O)c1ccc(C)cc1 (stereo not given),-7.27% (inactive)
17,O=C(Nc1sc2c(c1C(=O)O)CCCC2)c1ccc(Cl)cc1,50.5% (active)
18,COc1ccc2nc(C)cc(Nc3ccc(N4CCN(C)CC4)cc3)c2c1,35.3% (active)
19,CCCCCCCOC(=O)C[N+](C)(C)CCOC1CC2CCC1(C)C2(C)C (stereo not given),9.62% (inactive)
20,O=C(NNC(=S)NCc1ccccc1)c1ccc2c(c1)OCO2,-11.7% (inactive)
